Compounds without any hit were thinned out: in the full panel of roughly 79,000, 15% have a hit. No stated cut-off is given here; in the data, active means growth inhibition above about 70%; inactive means the rest.
Tests used:
[1] = NCI Yeast Anticancer Drug Screen. Data for the rad50 strain (AID 155);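 further: 0% = growth of vehicle-only cultures of the same strain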; conditions: S. cerevisiae rad50 strain growth inhibition; at 50.0 µM; stronger effect = higher value
How it was run: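 Yeast carrying a defined DNA repair defect were exposed to test compounds, and growth was compared with vehicle-treated controls to give percent inhibition.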

[2] = NCI Yeast Anticancer Drug Screen. Data for the mec2-1 strain (AID 157); conditions: S. cerevisiae mec2-1 strain, at 50.0 µM, stronger effect = higher value
How it was run: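 Strain: mec2-1 (DNA repair/cell cycle alteration). Compound exposure, then growth measured; inhibition expressed relative to vehicle.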

[3] = NCI Yeast Anticancer Drug Screen. Data for the sgs1 mgt1 strain (AID 161);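 further: 0% = growth of cultures given vehicle only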; conditions: S. cerevisiae sgs1 mgt1 strain, at 50.0 µM, stronger effect = higher value
How it was run: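 Read-out: growth inhibition vs vehicle controls. Cells: mutant yeast strain deficient in DNA damage repair.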

[4] = NCI Yeast Anticancer Drug Screen. Data for the cln2 rad14 strain (AID 165);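 further: 0% = growth equal to vehicle treated cultures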; conditions: S. cerevisiae cln2 rad14 strain, at 50.0 µM, stronger effect = higher value
How it was run: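 Compounds are applied to the cln2 rad14 yeast strain, and growth is then compared with that of vehicle-treated cultures to give inhibition.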

[5] = NCI Yeast Anticancer Drug Screen. Data for the bub3 strain (AID 167); conditions: S. cerevisiae bub3 mutant strain, at 50.0 µM, stronger effect = higher value
How it was run: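 Compounds were applied to a genetically altered yeast strain carrying a cell-cycle control defect. Growth inhibition was scored against vehicle-treated controls.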

[6] = NCI Yeast Anticancer Drug Screen. Data for the mlh1 rad18 strain (AID 175); conditions: S. cerevisiae mlh1 rad18 strain growth inhibition; at 50.0 µM; stronger effect = higher value
How it was run: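 Read-out is yeast growth inhibition, calculated against vehicle-only controls. The compound was applied to a strain engineered with DNA damage repair alterations.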

Measured: growth inhibition

CCCCn1cnc2c(SC(C)C)nc(N)nc21
inactive: [1] -13.1% | [2] -2.15% | [3] 17.4% | [4] -24.9% | [5] 8.8% | [6] -16.2%

Cc1ccc(NC(=O)CSc2nnc(Cc3ccccc3)o2)cc1
inactive: [1] -15.4% | [2] -4.35% | [3] -18.5% | [4] -20.1% | [5] -3.65% | [6] -25.6%

Fc1ccc(-c2ccc(F)cc2)cc1
inactive: [1] -18.6% | [2] -15.4% | [3] -12.1% | [4] -44.9% | [5] -6.8% | [6] -23.1%

CS(=O)(=O)OC1CC/C=C\CCC1OS(C)(=O)=O (stereo not given)
inactive: [1] 1.3% | [2] 14.5% | [3] 12.3% | [4] -9.35% | [5] -15.4% | [6] -15.6%

CCc1nnc2sc3c(Cl)c4nn5c(CC)nnc5sc4c(Cl)c3nn12
inactive: [1] 37.2% | [2] -6.2% | [3] 16.8% | [4] 24.2% | [5] -0.3% | [6] 12.5%

O=c1cc(-c2ccccc2)c2ccccc2[nH]1
inactive: [1] 2.15% | [2] -6.8% | [3] -12.5% | [4] 15.9% | [5] -27.1% | [6] -1%

COC(=O)c1nc(N)nc(C(=O)OC)c1C(=O)c1ccc(Cl)c(Cl)c1
inactive: [1] -7.6% | [2] 7.15% | [3] -18.5% | [4] -5.05% | [5] 3.2% | [6] 10.6%

CCOC(=O)C(C#N)(Cc1ccccc1CC(C#N)(NC(C)=O)C(=O)OCC)NC(C)=O (stereo not given)
inactive: [1] -4.9% | [2] -0.25% | [3] -10.1% | [4] -0.3% | [5] -3.4% | [6] 10.7%

[O-]c1c[n+](CC[n+]2cc([O-])on2)no1
inactive: [1] 13.7% | [2] -8.45% | [3] -13.2% | [4] 40.5% | [5] -19.6% | [6] -14.7%

N=C(N)SCc1cccc(Cl)c1
inactive: [1] -20% | [2] -14% | [3] -4.55% | [4] -82.1% | [5] -9.45% | [6] -22.6%

CCOC1=CC(=O)C(=O)c2ccccc21
inactive: [1] -1.05% | [2] -10.2% | [3] -5.8% | [4] -17.7% | [5] -0.55% | [6] 10.3%

CCCCCCCCCCCCNc1ncnc2c1cnn2C
inactive: [1] -9.1% | [2] -14.4% | [3] -1.25% | [4] -47.2% | [5] 23.9% | [6] -25.2%

CC(=O)C1C(=O)OC2C3C=CC(C3)C2C1=O (stereo not given)
inactive: [1] 14.9% | [2] 21.1% | [3] 0.9% | [4] -4.7% | [5] 20.1% | [6] 42.6%

COc1ccc(C2c3cc4c(cc3OC(NNS(=O)(=O)c3ccc(C)cc3)C2C)OCO4)cc1 (stereo not given)
inactive: [1] -22.4% | [2] 12.9% | [3] 9.55% | [4] 4.4% | [5] -5.1% | [6] 34.2%

CC(C)Cc1cccc(C(C)C)c1NC(=O)CCC(=O)N/N=C1\C(=N/NC(=O)CCC(=O)Nc2c(C(C)C)cccc2C(C)C)C(c2ccc3c(c2)OCO3)Oc2ccccc21 (stereo not given)
inactive: [1] 5.2% | [2] -21.6% | [3] -5% | [4] -2.7% | [5] 6.75% | [6] 11.2%

NC(=O)c1c(N)nnc(-c2ccccc2)c1-c1ccccc1
inactive: [1] -6.15% | [2] -7.65% | [3] -5.75% | [4] -25.8% | [5] -3.45% | [6] -16.2%

CCCCS/C=C\SCCCC
inactive: [1] 2.85% | [2] 7.55% | [3] -8.5% | [4] -26.4% | [5] 6.7% | [6] -1.65%

O=c1ccc2cc3ccoc3c(OCCOCCOCCOCCOc3c4occc4cc4ccc(=O)oc34)c2o1
inactive: [1] 14.7% | [2] 17.4% | [3] 11.4% | [4] -17.2% | [5] 3.5% | [6] 26.8%

COc1ccc(C(=O)c2cccc(C(=O)c3ccc(OC)cc3)c2)cc1
inactive: [1] -13.1% | [2] -19.4% | [3] -3.5% | [4] -0.9% | [5] -13.5% | [6] -4.15%

CCOC(=O)N1C2C=C(C)C(ON2C(=O)c2ccccc2)C2C(C)C(=O)N21 (stereo not given)
inactive: [1] -3.8% | [2] -10.7% | [3] -5.8% | [4] 18.1% | [5] -17.5% | [6] -13.4%
